Records with an inconclusive call do not appear. Values without a mark were called inactive. Activity calls are given as the source filed them. Calls come from the whole dose curve; as a rule, active = well fitted inhibition curve with a large enough effect; inconclusive = small, poorly fitted or top-dose-only effect; inactive = flat fitted curve, though single readings scatter.
% is set by controls: 0 for no effect and ±100 for the full control effect; potency is the fitted concentration of half-maximal effect.

The subject of this assay is CRL-7250. The assay is described as follows: Cytotoxic Profiling of Annotated Libraries Using Quantitative High-Throughput Screening (AID 1296008). Note: nearly all actives have a fitted effect of over 60% in size. The note with it: Five cell lines viability, CellTiter-Glo ATP luminescence, 48-72 h; max response: active compounds read low. In a few lines: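 Cytotoxicity was measured as CellTiter-Glo ATP luminescence, read after 10 min at room temperature. Compound treatment of the cells lasted 48 or 72 hr at 37 degrees Celsius in a qHTS format.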
Consider `COc1ccc(C(=O)O[C@H]2C=COC=C3C=C4C(=O)N(C)C(=S)C(=O)N4[C@@H]32)cc1Oc1cc(C=O)ccc1O`, for which the max response is -5.08%.
On the same count and under the same terms, for `Cc1[nH]c(/C=C2\C(=O)Nc3cc(-c4ccccc4)ccc32)c(C)c1CCC(=O)O` the value was -17.7%; for `C=C1CC[C@@H](O)[C@]2(C)CC[C@H]3C(=C)C(=O)O[C@@H]3[C@@H]12`, -3.82%.
In the case of `COC(=O)c1ccc2c(c1)[nH]c1ncnc(NCCCN3CCCCC3)c12`, the max response is -8.38%.
Consider `CC(C)OC(=O)N1CCC(Oc2ncnc3c2cnn3-c2ccc(S(C)(=O)=O)cc2F)CC1`, for which the outcome was inactive.
`C=C1C(=O)OC2C=C(C)CC/C=C(\CO)CC(O)C12` (configuration not stated): the max response is -3.89%.
`C=C1CC[C@H]2C(=C)CC[C@H]3C(=C)C(=O)O[C@@H]3[C@@H]12`: the max response is -11.6%.
Still for that read-out and setting: for `C=C1C(=O)OC2CC(C)C(CCC(C)=O)=CCC12` (configuration not stated) the value was -28.7%; for `CN(C)c1cccc(Oc2cnc(Nc3cccc(O)c3)nc2)c1`, 4.02%.
Same read-out and setting: in the case of `CC1OC2OC(=O)C3(C)CC4C5(CO5)C5=CC(=O)OC(C)(C)C5=CC(=O)C4(C)C(C1=O)C23` (configuration not stated) it was -8.36%; in that of `CN1CC2CN(c3ccc4oc5ccccc5c(=O)c4c3)CC2C1` (configuration not stated), -0.983%; in that of `NCC(CNc1nc(Nc2cccc(NC(=O)N3CCCC3)c2)ncc1I)C(=O)c1cccs1` (configuration not stated), -26%.
On the same count and under the same terms, for `O=C(OC1CN2CCC1CC2)N1CCc2ccccc2C1c1ccccc1` (configuration not stated) the value was 0.185%.
Turning to `CN1CCN(C2=Nc3ccccc3Nc3ccc(Cl)cc32)CC1`, the max response was -0.222%.
The same measure, in the same setting: in the case of `COC(=O)c1ccnc(-c2cc(C(=O)Nc3ccc(C4(N)CC4)cc3)ccn2)c1` it was -5.77%; in that of `CCC(C)C(=O)Oc1cc(C)ccc1C1(COC(=O)C(C)C)CO1` (configuration not stated), -0.891%.
In the case of `NC(=O)c1cccc2[nH]c(-c3ccc(C4CCCN4)cc3F)nc12` (configuration not stated), the result was inactive.
Consider `C=C1CCC2C(C)(C)CCCC2(C)C1CC/C(C)=C\CO` (configuration not stated), for which the max response was 3.55%.
Regarding `CCOC(=O)N1CCC(N2CCC[C@@H](NC(=O)c3ccccc3C)C2)CC1`, the max response was -6.33%.
The same measure, in the same setting: for `COC1C(OC(=O)/C=C/C=C/C=C/C=C/C(=O)O)CCC2(CO2)C1C1(C)OC1CC=C(C)C` (configuration not stated) the value was -15.2%; for `CC(C)S(=O)(=O)c1ccc2nccc(Nc3ccc4scnc4c3)c2c1`, -19%.
Take `C=C1CCC[C@]2(C)CC/C(=C(/CO)C(=O)OC)C[C@@H]12`: the max response is -7.08%.
As for `CC(=O)O[C@@H]1CC[C@@]2(C)[C@H](CC[C@@H]3[C@@H]2C[C@H](OC(C)=O)[C@]2(C)[C@@H](C(C)=O)CC[C@@H]32)C1`, the max response is -9.5%.
For the compound `COc1c(CCC(=O)O)cccc1O[C@@H]1O[C@H](CO)[C@@H](O)[C@H](O)[C@H]1O`, the compound was called inactive.
For the compound `Cc1[nH]c2ccccc2c1CCNC(=O)c1cccs1`, the max response is -14.1%.
For `O=C(O)CSc1cc(NS(=O)(=O)c2ccc(Br)cc2)c2ccccc2c1O`, the Potency is 23.1 µM (active).
Take `CN1CCN(C2=Nc3ccccc3Nc3ccc(OS(=O)(=O)C(F)(F)F)cc32)CC1`: the compound was called inactive.
In the case of `O=C(NCC1(c2nc(-c3ccccc3)cs2)CCOCC1)c1cccc(-c2noc(C(F)(F)F)n2)c1`, the max response was -0.2%.
Same read-out and setting: for `COc1ccc2nccc(C(=O)CC[C@@H]3CCN(CC#Cc4cc(F)cc(F)c4F)C[C@@H]3C(=O)O)c2c1` the value was -3.43%; for `CCOc1nc(NC(=O)Cc2cc(OC)ccc2OC)cc(N)c1C#N`, -9.74%.
Same read-out and setting: in the case of `COC(=O)C[C@H]1C(C)(C)[C@H](OC(=O)c2ccccc2)C2CC3=C4CC(=O)O[C@@H](c5ccoc5)[C@]4(C)CCC3[C@@]1(C)C2=O` (some centres not stated) it was -6.86%; in that of `C=C1C(=O)OC2/C=C(\C)CC/C=C(\C=O)C(OC)C(OC(=O)C(C)CC)C12` (configuration not stated), -23.9%; in that of `CCN(CC)CCCCCCNc1cc(OC)cc2c(C)ccnc12`, -13.4%.
Take `Fc1ccc(N2CCN(CCC3OCCc4ccccc43)CC2)cc1` (configuration not stated): the max response was -11.3%.
In the case of `C=C(C)C1CCC2(C(=O)O)CCC3(C)C(CCC4C5(C)C(C=O)C(O)C(C)(C)C5CCC43C)C12` (configuration not stated), the max response was -7.47%.
In the case of `Cc1csc(N(C(=O)CSc2ccc(-c3ccccc3)nn2)C2CC2)n1`, the max response is -10.7%.
Still for that read-out and setting: for `Cc1c(NC(=O)c2cc3c(s2)CCCC3)cccc1-c1cn(C)c(=O)c(Nc2ccc(C3C(=O)N(C)CCN3C)cc2)n1` (configuration not stated) the value was -5.13%.

The record behind these values is PubChem BioAssay (NCATS).
